Measurements from PubChem BioAssay AID1508621 (National Center for Advancing Translational Sciences (NCATS), 2021).
Records with an inconclusive call do not appear. A call without a number means that no potency is given here. The source made the active and inactive calls. Calls follow the shape of the dose curve; as a rule, active = well fitted inhibition curve with a large enough effect; inconclusive = small, poorly fitted or top-dose-only effect; inactive = no such curve, though single readings can be large or run the other way.

Experiment: Confirmatory qHTS for Identification of Small Molecule Inhibitors of Huntingtin Promoter Activity; also: nearly all actives have a fitted effect of over 65% in size
Conditions: HEK293 HTT promoter firefly luciferase reporter, 24 h; series mostly up to 57.5 µM
Method in brief: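 2,500 luciferase reporter HEK293 cells/well; 24 h culture; cpds up to 57.5 uM final, PTC124 50 uM ctrl; 24 h, 37C; Dual-Glo FLuc reagent, 10 min RT; lum. Norm.: vehicle 0%, zero RLU -100%.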
Potency is read from the fitted curve at half-maximal effect.

Row | Compound | Potency
1 | COc1ccccc1N=c1scc(-c2ccc(S(=O)(=O)N3CCCC3)cc2)n1C | 4.78 µM (active)
2 | Cn1c(=O)n(C)c2cc(NS(=O)(=O)c3ccc(F)cc3)ccc21 | inactive
3 | CC(C)c1ccc(Cc2cnc(NC(=O)c3ccc4c(c3)CC(c3ccccc3)OC4=O)s2)cc1 (configuration not stated) | 3.79 µM (active)
4 | O=C(C=Cc1cccc(S(=O)(=O)Nc2ccccc2)c1)NO | inactive
5 | CCCCN1CC(c2nc3ccccc3n2CCCCOc2ccc(C)c(C)c2)CC1=O (configuration not stated) | 19 µM (active)
6 | Cc1cccc(N2CCN(C(=O)c3ccc(NC(=O)c4nsc5ccccc45)cc3)CC2C)c1 (configuration not stated) | inactive
7 | CCS(=O)(=O)N1CC(CC#N)(n2cc(-c3ncnc4[nH]ccc34)cn2)C1 | inactive
8 | CCOc1ccc(C(=O)N(Cc2cc(OC)c(OC)c(OC)c2)c2ccccn2)cc1 | inactive
9 | O=C(O)c1ccc2c(c1)N(Cc1ccc(F)cc1)C(=O)c1ccccc1S2=O (configuration not stated) | inactive
10 | Cc1ccc(S(=O)(=O)Nc2cccc(-c3ccc(N4CCCCC4)nn3)c2)s1 | inactive
11 | CCc1ccc(-n2c(SCC(=O)NC(C)CC)nc3n[nH]c(C)c3c2=N)cc1 (configuration not stated) | inactive
12 | O=C(Cn1c(=O)oc2cc(S(=O)(=O)N3CCCCC3)ccc21)NCc1ccc(Cl)cc1 | inactive
13 | CN(C)c1ccc(Nc2nc(N)n(C(=O)c3c(F)cccc3F)n2)cc1 | inactive
14 | CCC(=O)N1CCc2cc(S(=O)(=O)NCCC(=O)Nc3ccc(CC)cc3)ccc21 | inactive
15 | COc1ccccc1C1Nc2c(sc3nc(C)cc(C)c23)C(=O)N1c1ccccc1 (configuration not stated) | inactive
16 | COc1ccc(-n2c(/C=C/c3cccc4ccccc34)nc3ccccc3c2=O)cc1Cl | inactive
17 | CCc1nc2ccc(C(=O)NCCc3ccc(OC)cc3OC)cc2nc1CC | inactive
18 | CCc1ccccc1-n1c(SCC(=O)Nc2ccc(C)cc2)nc2n[nH]c(C)c2c1=N | 13.5 µM (active)
19 | O=C(Nc1ccc(Cl)c(Cl)c1)N(Cc1c[nH]c2ccccc12)C1CCCCC1 | inactive

Row | Compound | Potency
20 | Cc1ccc(C(=O)Nc2ccc(F)cc2)cc1S(=O)(=O)N1CCCCCC1 | inactive
21 | COc1cccc(CNC(=O)c2ccc3nc(N4CCCCC4)sc3c2)c1OC | inactive
22 | CCc1c(C)sc2c1CCN(Cc1ccc(F)cc1)C2c1ccccc1 (configuration not stated) | inactive
23 | COc1cc(C[C@@H](CO)[C@H](CO)Cc2ccc(O)c(OC)c2)ccc1O | inactive
24 | O=C(CN1c2ccc(Br)cc2-c2ccccc2S1(=O)=O)N1CCCCC1 | inactive
25 | Cc1oc(-c2cccc(Cl)c2)nc1CN1CCC(C(=O)NCCCN2CCN(c3ccc(F)cc3)CC2)CC1 | 13.5 µM (active)
26 | CCn1cc(C(=O)N2CCN(c3ccc(C)cc3)C(C)C2)c(=O)c2cc(S(=O)(=O)N3CCCC3)ccc21 (configuration not stated) | inactive
27 | CC(C)c1nc2ccc(C(=O)NCCCN3CCN(c4cccc(Cl)c4)CC3)cc2o1 | inactive
28 | COC(=O)C1=C(C)NC(C)=C(C(=O)OCC(C)=O)C1c1ccccc1[N+](=O)[O-] (configuration not stated) | inactive
29 | C1=CCOCc2cc(ccc2OCCN2CCCC2)Nc2nccc(n2)-c2cccc(c2)OCC1 | 9.53 µM (active)
30 | O=C(Nc1ccccc1)c1ccc(Cl)c(S(=O)(=O)Nc2ccccc2)c1 | inactive
31 | Cc1ccccc1NC(=O)c1c(NC(=O)C(F)(F)F)sc2c1CCCCC2 | 0.849 µM (active)
32 | CC(=O)c1ccc(NS(=O)(=O)c2ccc3[nH]c(=O)[nH]c3c2)cc1 | inactive
33 | Cc1[nH]c2ccccc2c1CCNCc1ccc(C=CC(=O)NO)cc1 | inactive
34 | O=C(Nc1cccc(Cl)c1)c1c(NC(=O)C(F)(F)F)sc2c1CCCC2 | 4.26 µM (active)
35 | CC(C)c1ccc(NC(=O)C2CCN(c3nc(-c4ccc(C(C)C)cc4)no3)CC2)cc1 | 0.0953 µM (active)
36 | Cc1ccc(CN(C(=O)COc2cccc(Cl)c2)c2ccccn2)o1 | inactive
37 | Cc1c(NS(C)(=O)=O)cccc1-c1nc2ccccc2s1 | inactive
